Values without a mark were called inactive.
What was measured:
[1] = system: Falciformispora senegalensis CBS197.79; experiment: growth relative to untreated control; higher = less inhibition, active = 20 or less
Procedure, shortened: (§1)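 Growth was expressed as metabolic activity relative to the untreated growth control, with both corrected using a blank of medium plus dye. Hyphal fragments of M. mycetomatis MM55 or F. senegalensis CBS197.79 were suspended to 68–72% transmission at 660 nm in colourless RPMI 1640 containing L-glutamine and MOPS. In 96-well plates they were exposed to compound at 100 or 25 µM for 7 days at 37 °C, and viability was read with MTS (2 h, 490 nm) or resazurin (600 nm).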

[2] = system: Madurella mycetomatis MM55; experiment: as above
Procedure, shortened: as §1

Structure (SMILES) | growth ([1]; 25 µM) | growth ([1]; 100 µM) | growth ([2]; 25 µM) | growth ([2]; 100 µM)
Cc1ccc(NC(=O)c2ccc(CN3CCN(C)CC3)cc2)cc1Nc1nccc(-c2cccnc2)n1 | 95.1% | 103% |  | 
Nc1nc(NC2CC2)c2ncn([C@H]3C=C[C@@H](CO)C3)c2n1 | 94.3% | 107% |  | 
CN(C)CCOc1ccc(/C(=C(/CCCl)c2ccccc2)c2ccccc2)cc1 | 0% (active) | 0% (active) |  | 
CS(=O)(=O)N1CCC(NC(=O)c2cc3ccc(C(F)(F)F)cc3[nH]2)CC1 | 90.8% | 84.8% | 101% | 109%
Cn1cc(CN2CCc3c(c(C(=O)NCc4nccs4)nn3Cc3ccccc3)C2)c2ccccc21 | 89.7% | 101% |  | 
CN1CCN(c2ccc(C(=O)NCc3cnc(C#N)nc3NCC(C)(C)C)cc2)CC1 | 102% | 18.9% (active) |  | 
COc1ccc(-c2cnc3c(-c4ccccc4)c(-c4ccccc4)nn3c2N)cc1OC | 93.2% | 83.3% |  | 
Nc1nc(Nc2ccc3c(c2)CC[C@@H](N2CCCC2)CC3)nn1-c1cc2c(nn1)-c1ccccc1CCC2 | -3.21% (active) | 5.2% (active) |  | 
COc1cc(NC(=O)Nc2cccc(CNC(=O)O[C@H]3CCOC3)c2)ccc1-c1cnco1 | 100% | 102% | 100% | 81.8%
Cn1nc(C(=O)Nc2ccc(F)c(Cl)c2)c2c1-c1ccccc1S(=O)(=O)C2 | 99.8% | 117% | 86.8% | 104%
CN(C)C[C]1[CH][CH][CH][C]1CNc1ccnc2cc(Cl)ccc12.[CH]1[CH][CH][CH][CH]1.[Fe] | 59.2% | 58% |  | 
O=C(Nc1ncc([N+](=O)[O-])s1)c1ccccc1O | 95.8% | 100% |  | 
CC[C@H](Nc1ncnc2[nH]cnc12)c1nc2cccc(F)c2c(=O)n1-c1ccccc1 | 98% | 98.4% |  | 
C[C@H](NC(=O)c1cc2ccc(F)cc2[nH]1)c1ccccc1 | 91.5% | 101% | 83.1% | 82.5%
CO[C@@H](C(=O)N1Cc2[nH]nc(NC(=O)c3ccc(N4CCN(C)CC4)cc3)c2C1)c1ccccc1 | 103% | 102% | 94% | 77.7%
CCCCCCO[C@@H](C)c1cccc(-c2csc(NC(=O)c3cc(Cl)c(/C=C(\C)C(=O)O)c(Cl)c3)n2)c1OC | 80% | 105% | 81% | 85.9%
CCN(CC)CCOc1ccc(C(O)(Cc2ccc(Cl)cc2)c2ccc(C)cc2)cc1 (configuration not stated) | 7.03% (active) | 8.2% (active) | 3.26% (active) | 3.33% (active)
COc1ccc(-n2nc(C(N)=O)c3c2C(=O)N(c2ccc(N4CCCCC4=O)cc2)CC3)cc1 | 104% | 91.6% | 111% | 84.1%
CCCCC(=O)N(Cc1ccc(-c2ccccc2-c2nn[nH]n2)cc1)[C@H](C(=O)O)C(C)C | 103% | 107% | 82.1% | 83.4%
CC(C)(C)NCc1ccc(Nc2ccnc3cc(Cl)ccc23)cc1O | 95.8% | 17.1% (active) | 79.1% | 3.73% (active)
O=C(c1ccc(Nc2nccc(-c3cc(Cl)cc(C(F)(F)F)c3)n2)cc1)N1CC2(COC2)C1 | 96% | 96.8% | 62.9% | 50.6%
CCO[C@@H]1[C@@H](OC)[C@H](C)O[C@@H](O[C@@H]2C[C@H]3CC[C@@H]4[C@@H](C=C5C(=O)[C@H](C)[C@@H](O[C@H]6CC[C@H](N(C)C)[C@@H](C)O6)CCC[C@H](CC)OC(=O)C[C@H]54)[C@@H]3C2)[C@@H]1OC | 96.5% | 85.7% | 107% | 128%
CN1CCC(N2CCC(NC(=O)c3cc4c(F)cccc4s3)CC2)CC1 | 91.4% | 15.5% (active) | 131% | 46.6%
O=C(Nc1cccc(-c2cc3nc(Nc4ccc(N5CCOCC5)cc4)ncc3[nH]2)c1)C1CC1 | 89.7% | 85.2% | 78.9% | 72.6%

Structure (SMILES) | growth ([1]; 25 µM) | growth ([1]; 100 µM) | growth ([2]; 25 µM) | growth ([2]; 100 µM)
C=CC[C@@H]1/C=C(\C)C[C@H](C)C[C@H](OC)[C@H]2O[C@@](O)(C(=O)C(=O)N3CCCC[C@H]3C(=O)O[C@H](/C(C)=C/[C@@H]3CC[C@@H](O)[C@@H](OC)C3)[C@H](C)[C@@H](O)CC1=O)[C@H](C)C[C@@H]2OC | 103% | 105% | 84.5% | 48.1%
Cc1ccc(-c2cc(C(F)(F)F)nn2-c2ccc(S(N)(=O)=O)cc2)cc1 | 102% | 9.81% (active) | 98% | 6.13% (active)
CCN1CCN(Cc2ccc(-c3cc4c(N[C@H](C)c5ccccc5)[nH]cnc-4n3)cc2)CC1 | 78.1% | 49.3% | 97.8% | 46.8%
CNC(=O)c1cc(Oc2ccc(NC(=O)Nc3ccc(Cl)c(C(F)(F)F)c3)cc2)ccn1 | 103% | 94.4% | 45.7% | 35.1%
COc1cccc2c1CCCC2CCCN1CCN(C2CCCCC2)CC1 (configuration not stated) | 101% | 103% | 75.4% | 68.7%
C[C@H](Cn1cnc2c(N)ncnc21)OCP(=O)(O)O | 105% | 107% | 89.4% | 81.3%
C[C@@H]1[C@@H](NC(=O)c2cn3cc(Cl)ccc3n2)C[C@H]2C[C@@H]1C2(C)C | 95.5% | 102% | 69.5% | 7.3% (active)
CC(C)(C)Nc1ncc2nc(Nc3cccc(C(F)(F)F)c3)n(CC3CCNC3)c2n1 (configuration not stated) | 94.5% | 91.5% | 114% | 3.65% (active)
FC(F)(F)c1cc(Nc2nc3cnc(NCC4CC4)nc3n2C2CCNCC2)cc(C(F)(F)F)c1 | 81.9% | 20.9% | 34.1% | 5.31% (active)
CC(C)(C)NC(=O)[C@@H]1CN(Cc2cccnc2)CCN1C[C@@H](O)C[C@@H](Cc1ccccc1)C(=O)N[C@H]1c2ccccc2C[C@H]1O | 105% | 103% | 113% | 90.8%
CC(C)NCc1cccc(-c2ccc(NC(=O)c3cccc(C#N)c3)cc2)c1 | 86.2% | 27.9% | 87.5% | 5.95% (active)
CC(C)n1ncc2c(C(=O)N3CCCc4ccccc43)cc(-c3ccccc3)nc21 | 82.5% | 89.8% | 71.5% | 59.8%
COc1cc(N2CCN(C)CC2)ccc1Nc1nccc(-c2cn(C)c3cnccc23)n1 | 69.1% | 75.1% | 36.2% | 4.78% (active)
CCN(CC)Cc1cc(Nc2ccnc3cc(Cl)ccc23)ccc1O | 89.8% | 88.3% | 81.3% | 43.4%
COc1ccc(C(=O)N2CCC3(CC2)C(=O)N(CC(=O)NCC2CCCCC2)CN3c2ccccc2)c(OC)c1 | 91.9% | 85.8% | 67.1% | 50.8%
O=C(Nc1cc(Cl)cc(Cl)c1O)c1c(O)c(Cl)cc(Cl)c1Cl | 89.9% | 12.5% (active) | 39% | 3.21% (active)
CN(C)C(=N)N=C(N)N | 104% | 105% | 87% | 87.2%
Cc1cnc2nc(NC3COc4ccc(F)cc43)nc(NC3CCC4(CCCC4)CC3)c2c1 (configuration not stated) | 85.8% | 95% | 73.6% | 38.8%
c1ccc(CCc2nc3cccnc3n2C2CCN(C3CCN(Cc4ccccc4)CC3)CC2)cc1 | 86.3% | 49.8% | 63.2% | 5.59% (active)
Oc1nc2ccccc2n1C1CCN(CCCC(c2ccc(F)cc2)c2ccc(F)cc2)CC1 | 101% | 100% | 7.07% (active) | 64.9%
Cn1c(O)nnc1Cn1ccc(C(F)(F)F)c(Oc2cc(Cl)cc(C#N)c2)c1=O | 106% | 106% | 92.7% | 90.8%
CCCCc1oc2ccccc2c1C(=O)c1cc(I)c(OCCN(CC)CC)c(I)c1 | 101% | 104% | 78.3% | 87.6%
CCN(CC)CCNc1nc(Nc2cccc(OC)c2)c2cnn(-c3ccccc3)c2n1 | 76.3% | 17.5% (active) | 5.18% (active) | 4.88% (active)
COc1cccc2c1C(=O)c1c(O)c3c(c(O)c1C2=O)C[C@@](O)(C(=O)CO)C[C@@H]3O[C@H]1C[C@H](N)[C@H](O)[C@H](C)O1 | 94.8% | 96.3% | 116% | 72.5%

From the supplement of paper PMC11172423
